From the supplement of paper PMC10849652
About 7,900 targets were measured; listed, in parts, are those with a hit and a random draw of the rest. About 0.6% of all pairs of compound and target were hits. A number with no mark means an inactive call.

Columns and labels:
Experiment in all cases: log2 fold change, soluble protein after heating vs DMSO (PISA); higher = thermal stabilisation; K562 cells, 10 uM, 30 min; active = over 0.2 and 3.5 SD of the protein, either way, in both replicates (recomputed)
[1] = compound: NC(=O)Nc1cc(-c2cccc(F)c2)sc1C(=O)N[C@H]1CCCNC1
Outline: (§1)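 For each measurement, 10 μM compound was applied for 30 min to K562 cells at 2×10^6 cells/mL. Aliquots were heated for 3 min across 48°C-58°C, pooled, and extracted in PBS with 0.5% NP-40 at 4°C; the supernatant after 21,000xg for 90 min was soluble protein. This was quantified by TMTpro 16plex LC-MS/MS with channel sums equalised, and thermal stability was reported relative to control samples from duplicates, on a log2 fold-change scale.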

[2] = compound: NC(=O)c1cnc(N[C@@H]2CCCC[C@@H]2N)nc1Nc1cccc(-n2nccn2)c1
Outline: as §1

[3] = compound: NC1(c2ccc(-c3nc4ccn5c(=O)[nH]nc5c4cc3-c3ccccc3)cc2)CCC1
Outline: as §1

[4] = compound: NCC(=O)Nc1ccc(-n2nc(C(F)(F)F)cc2-c2ccc3c(ccc4ccccc43)c2)cc1
Outline: as §1

entinostat = compound: Nc1ccccc1NC(=O)c1ccc(CNC(=O)OCc2cccnc2)cc1 [entinostat]
Outline: as §1

vorinostat = compound: O=C(CCCCCCC(=O)Nc1ccccc1)NO [vorinostat]
Outline: as §1

citarinostat = compound: O=C(CCCCCCNC(=O)c1cnc(N(c2ccccc2)c2ccccc2Cl)nc1)NO [citarinostat]
Outline: as §1

silmitasertib = compound: O=C(O)c1ccc2c(c1)nc(Nc1cccc(Cl)c1)c1ccncc12 [silmitasertib]
Outline: as §1

[5] = compound: O=C1NC(=O)C(c2cnc3ccccn23)=C1c1cn2c3c(cc(F)cc13)CN(C(=O)N1CCCCC1)CC2
Outline: as §1

[6] = compound: c1cc(OCCN2CCCCC2)cc(-c2n[nH]c3ccc(-c4nnc[nH]4)cc23)c1
Outline: as §1

Sequence of UniProt Q16594 (Q16594 whole entry, looked up): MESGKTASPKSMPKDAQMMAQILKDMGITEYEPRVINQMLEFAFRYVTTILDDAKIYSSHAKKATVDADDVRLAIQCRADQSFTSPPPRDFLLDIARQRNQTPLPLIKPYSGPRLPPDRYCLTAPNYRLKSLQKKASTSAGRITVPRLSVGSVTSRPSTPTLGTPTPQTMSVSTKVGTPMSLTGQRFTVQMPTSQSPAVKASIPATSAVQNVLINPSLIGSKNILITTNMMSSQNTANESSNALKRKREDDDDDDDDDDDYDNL
Sequence of UniProt Q9NXE4 (Q9NXE4 whole entry, looked up): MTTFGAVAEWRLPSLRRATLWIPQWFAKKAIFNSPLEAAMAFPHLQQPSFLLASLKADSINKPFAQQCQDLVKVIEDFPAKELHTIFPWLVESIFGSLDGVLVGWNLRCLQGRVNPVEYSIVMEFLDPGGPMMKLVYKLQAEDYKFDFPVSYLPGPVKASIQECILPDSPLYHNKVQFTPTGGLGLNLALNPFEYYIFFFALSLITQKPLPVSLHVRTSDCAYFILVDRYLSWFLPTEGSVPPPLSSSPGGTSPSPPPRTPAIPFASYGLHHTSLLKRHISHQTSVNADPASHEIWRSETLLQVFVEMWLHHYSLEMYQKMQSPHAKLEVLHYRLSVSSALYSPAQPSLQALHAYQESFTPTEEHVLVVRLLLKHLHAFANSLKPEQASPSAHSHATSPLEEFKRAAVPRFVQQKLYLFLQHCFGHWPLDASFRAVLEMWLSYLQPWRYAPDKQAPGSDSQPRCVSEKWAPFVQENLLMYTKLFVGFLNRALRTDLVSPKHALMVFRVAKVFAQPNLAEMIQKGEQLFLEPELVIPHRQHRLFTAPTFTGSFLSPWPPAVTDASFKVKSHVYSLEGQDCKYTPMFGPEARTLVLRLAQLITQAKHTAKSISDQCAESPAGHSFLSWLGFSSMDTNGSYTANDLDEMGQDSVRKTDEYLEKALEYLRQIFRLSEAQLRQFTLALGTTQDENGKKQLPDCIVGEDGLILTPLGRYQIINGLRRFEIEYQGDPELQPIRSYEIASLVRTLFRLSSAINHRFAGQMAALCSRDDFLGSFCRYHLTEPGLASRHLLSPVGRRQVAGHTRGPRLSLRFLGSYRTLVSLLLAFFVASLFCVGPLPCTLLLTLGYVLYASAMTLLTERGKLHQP
Sequence of UniProt P12235 (P12235 whole entry, looked up): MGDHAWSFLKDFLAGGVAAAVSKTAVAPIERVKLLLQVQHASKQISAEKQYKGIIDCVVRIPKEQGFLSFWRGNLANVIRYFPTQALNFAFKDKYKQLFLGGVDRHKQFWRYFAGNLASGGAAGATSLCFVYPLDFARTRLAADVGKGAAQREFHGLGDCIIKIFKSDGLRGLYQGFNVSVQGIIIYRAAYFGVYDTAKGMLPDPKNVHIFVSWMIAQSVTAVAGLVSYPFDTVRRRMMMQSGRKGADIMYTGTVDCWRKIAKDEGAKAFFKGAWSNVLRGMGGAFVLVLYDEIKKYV
Sequence of UniProt Q9NUY8 (Q9NUY8 whole entry, looked up): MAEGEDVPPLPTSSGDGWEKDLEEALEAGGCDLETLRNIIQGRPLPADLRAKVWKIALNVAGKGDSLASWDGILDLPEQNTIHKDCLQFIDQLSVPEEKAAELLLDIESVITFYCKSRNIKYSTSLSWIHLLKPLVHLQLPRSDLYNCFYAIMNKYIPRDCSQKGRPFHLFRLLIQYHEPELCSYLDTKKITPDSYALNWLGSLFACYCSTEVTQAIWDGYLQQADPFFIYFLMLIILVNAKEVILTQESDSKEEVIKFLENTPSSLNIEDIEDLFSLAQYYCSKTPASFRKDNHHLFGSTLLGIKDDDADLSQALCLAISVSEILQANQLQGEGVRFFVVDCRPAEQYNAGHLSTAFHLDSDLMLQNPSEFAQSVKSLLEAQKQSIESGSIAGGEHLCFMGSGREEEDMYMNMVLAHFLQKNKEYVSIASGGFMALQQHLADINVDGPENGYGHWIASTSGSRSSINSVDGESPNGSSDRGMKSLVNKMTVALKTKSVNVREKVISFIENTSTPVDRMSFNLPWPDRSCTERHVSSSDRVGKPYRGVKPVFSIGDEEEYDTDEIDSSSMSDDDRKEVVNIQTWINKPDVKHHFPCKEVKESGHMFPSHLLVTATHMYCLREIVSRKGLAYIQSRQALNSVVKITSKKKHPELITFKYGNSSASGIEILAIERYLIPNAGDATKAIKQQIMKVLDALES
Sequence of UniProt Q08170 (Q08170 whole entry, looked up): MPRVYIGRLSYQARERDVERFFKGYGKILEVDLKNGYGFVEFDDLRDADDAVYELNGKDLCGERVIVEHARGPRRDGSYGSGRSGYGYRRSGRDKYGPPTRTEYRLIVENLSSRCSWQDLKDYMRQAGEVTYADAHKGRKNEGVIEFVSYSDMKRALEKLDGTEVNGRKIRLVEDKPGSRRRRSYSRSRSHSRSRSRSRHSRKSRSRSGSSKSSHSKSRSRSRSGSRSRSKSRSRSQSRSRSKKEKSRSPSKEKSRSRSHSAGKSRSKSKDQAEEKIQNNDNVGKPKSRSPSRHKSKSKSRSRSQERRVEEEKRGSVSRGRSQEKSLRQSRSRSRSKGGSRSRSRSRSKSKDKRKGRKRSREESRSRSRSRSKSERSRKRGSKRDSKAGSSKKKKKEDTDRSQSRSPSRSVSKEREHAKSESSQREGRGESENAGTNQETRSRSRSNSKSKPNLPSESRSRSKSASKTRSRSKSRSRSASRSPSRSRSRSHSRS
Sequence of UniProt Q9Y2W1 (Q9Y2W1 whole entry, looked up): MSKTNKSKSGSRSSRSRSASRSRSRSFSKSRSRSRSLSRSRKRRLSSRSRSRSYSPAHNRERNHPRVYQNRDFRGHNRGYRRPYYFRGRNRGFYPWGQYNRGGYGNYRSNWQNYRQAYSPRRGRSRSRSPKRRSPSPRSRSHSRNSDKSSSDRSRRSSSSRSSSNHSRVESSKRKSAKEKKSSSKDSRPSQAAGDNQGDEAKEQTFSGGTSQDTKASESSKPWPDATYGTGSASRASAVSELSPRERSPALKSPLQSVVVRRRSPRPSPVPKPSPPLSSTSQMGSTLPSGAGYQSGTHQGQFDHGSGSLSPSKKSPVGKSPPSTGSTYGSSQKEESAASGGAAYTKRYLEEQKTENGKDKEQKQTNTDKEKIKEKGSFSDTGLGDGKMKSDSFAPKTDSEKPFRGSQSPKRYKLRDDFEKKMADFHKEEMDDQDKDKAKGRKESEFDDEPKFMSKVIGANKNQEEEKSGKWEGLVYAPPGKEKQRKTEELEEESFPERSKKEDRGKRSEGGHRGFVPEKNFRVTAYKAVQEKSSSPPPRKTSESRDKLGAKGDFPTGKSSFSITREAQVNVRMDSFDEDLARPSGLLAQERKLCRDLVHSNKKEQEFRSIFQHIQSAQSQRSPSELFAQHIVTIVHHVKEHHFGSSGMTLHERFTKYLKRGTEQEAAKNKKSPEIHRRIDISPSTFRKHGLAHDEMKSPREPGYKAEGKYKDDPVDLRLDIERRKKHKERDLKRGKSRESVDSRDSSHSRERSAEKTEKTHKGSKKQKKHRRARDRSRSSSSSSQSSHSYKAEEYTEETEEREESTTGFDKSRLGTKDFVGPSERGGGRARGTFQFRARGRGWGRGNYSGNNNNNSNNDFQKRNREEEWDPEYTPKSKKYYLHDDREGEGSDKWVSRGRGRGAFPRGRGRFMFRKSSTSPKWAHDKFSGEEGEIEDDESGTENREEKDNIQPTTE
Sequence of UniProt Q13586 (Q13586 whole entry, looked up): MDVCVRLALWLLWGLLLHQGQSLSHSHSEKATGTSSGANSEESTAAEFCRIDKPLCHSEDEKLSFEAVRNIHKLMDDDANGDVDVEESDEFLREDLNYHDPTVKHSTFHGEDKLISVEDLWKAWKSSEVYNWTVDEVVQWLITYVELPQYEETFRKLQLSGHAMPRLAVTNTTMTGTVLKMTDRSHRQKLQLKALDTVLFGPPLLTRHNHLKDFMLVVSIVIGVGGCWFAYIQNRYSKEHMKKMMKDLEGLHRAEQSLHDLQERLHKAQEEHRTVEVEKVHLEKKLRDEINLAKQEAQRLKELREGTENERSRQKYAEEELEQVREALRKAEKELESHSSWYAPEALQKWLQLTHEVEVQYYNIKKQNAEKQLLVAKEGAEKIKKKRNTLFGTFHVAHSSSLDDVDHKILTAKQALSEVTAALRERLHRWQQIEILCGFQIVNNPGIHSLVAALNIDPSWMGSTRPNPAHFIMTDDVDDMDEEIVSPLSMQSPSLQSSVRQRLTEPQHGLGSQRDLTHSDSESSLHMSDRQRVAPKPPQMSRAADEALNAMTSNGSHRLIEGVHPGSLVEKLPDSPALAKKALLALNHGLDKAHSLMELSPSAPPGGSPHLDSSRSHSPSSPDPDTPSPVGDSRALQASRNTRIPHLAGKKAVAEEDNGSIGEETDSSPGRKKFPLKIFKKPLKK
Sequence of UniProt P05455 (P05455 whole entry, looked up): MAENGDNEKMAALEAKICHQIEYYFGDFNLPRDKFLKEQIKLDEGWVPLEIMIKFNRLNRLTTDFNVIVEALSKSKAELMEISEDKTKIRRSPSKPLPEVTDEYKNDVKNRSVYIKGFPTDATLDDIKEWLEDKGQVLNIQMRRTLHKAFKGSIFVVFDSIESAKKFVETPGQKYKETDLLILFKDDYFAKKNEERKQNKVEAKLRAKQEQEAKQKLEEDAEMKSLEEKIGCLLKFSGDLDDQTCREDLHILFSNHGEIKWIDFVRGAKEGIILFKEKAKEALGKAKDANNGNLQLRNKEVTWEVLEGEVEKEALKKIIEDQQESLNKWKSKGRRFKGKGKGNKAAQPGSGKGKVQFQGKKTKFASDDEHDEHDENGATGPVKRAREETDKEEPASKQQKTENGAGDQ
Sequence of UniProt Q9NZ01 (Q9NZ01 whole entry, looked up): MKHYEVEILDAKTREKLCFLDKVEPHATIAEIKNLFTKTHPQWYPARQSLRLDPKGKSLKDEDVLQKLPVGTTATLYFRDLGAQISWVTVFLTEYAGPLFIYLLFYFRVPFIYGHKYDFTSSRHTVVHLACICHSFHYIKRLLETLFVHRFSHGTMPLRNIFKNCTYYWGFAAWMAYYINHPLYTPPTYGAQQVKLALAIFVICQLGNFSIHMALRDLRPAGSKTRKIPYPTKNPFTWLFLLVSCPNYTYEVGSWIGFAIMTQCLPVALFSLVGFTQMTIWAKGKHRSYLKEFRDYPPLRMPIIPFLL

| Target | log2 fold change [1] | log2 fold change [2] | log2 fold change [3] | log2 fold change [4] | log2 fold change (entinostat) | log2 fold change (vorinostat) | log2 fold change (citarinostat) | log2 fold change (silmitasertib) | log2 fold change [5] | log2 fold change [6] |
| --- | --- | --- | --- | --- | --- | --- | --- | --- | --- | --- |
| THRAP3 (UniProt Q9Y2W1) | -0.02 | -0.076 | -0.153 | -0.037 | 0.024 | 0.021 | 0.005 | -0.169 | -0.026 | -0.257 |
| SLC38A9 (UniProt Q8NBW4) | -0.129 | 0.009 | -0.113 | -0.025 | 0.034 | 0.007 | 0.004 | 0.035 | -0.044 | -0.043 |
| TJP2 isoform 7 (UniProt Q9UDY2) | -0.129 | -0.007 | -0.171 | -0.051 | 0.014 | 0.161 | 0.039 | -0.061 | 0.025 | -0.167 |
| SPCS2 (UniProt Q15005) | 0 | -0.002 | -0.072 | 0.143 | 0.016 | 0.024 | 0.224 | -0.001 | -0.021 | 0.23 |
| SRSF4 (UniProt Q08170) | -0.059 | 0.036 | 0.196 | 0.03 | -0.002 | -0.02 | -0.028 | -0.005 | 0.206 | -0.228 |
| STOM (UniProt P27105) | -0.104 | -0.043 | -0.069 | -0.019 | -0.003 | 0.025 | 0.007 | 0.067 | 0.042 | -0.091 |
| SLC4A2 (UniProt P04920) | -0.048 | -0.055 | -0.204 (active) | -0.123 | 0.028 | 0.023 | -0.072 | 0.019 | 0.016 | -0.084 |
| STK39 (UniProt Q9UEW8) | -0.064 | 0.034 | -0.146 | -0.028 | 0.069 | 0.063 | 0.051 | 0.003 | 0.003 | -0.072 |
| SMARCA4 (UniProt P51532) | -0.144 | -0.056 | 0.048 | -0.201 | 0.012 | 0.038 | 0.102 | -0.017 | -0.067 | -0.115 |
| TIMM44 (UniProt O43615) | -0.085 | -0.141 | -0.372 (active) | -0.023 | 0.084 | 0.04 | 0.066 | -0.041 | -0.027 | -0.048 |
| SMPD4 isoform 4 (UniProt Q9NXE4) | -0.008 | -0.075 | -0.141 | -0.059 | 0.033 | 0.084 | -0.039 | 0.085 | 0.012 | 0.268 |
| SPG11 (UniProt Q96JI7) | -0.395 | -0.138 | 0.145 | -0.293 | -0.25 | -0.638 | -0.233 | 0.01 | 0.041 | -0.219 |
| SSB (UniProt P05455) | -0.018 | -0.181 | -0.01 | -0.091 | 0.039 | 0.085 | 0.02 | -0.035 | -0.089 | -0.085 |
| SNX12 isoform 1 (UniProt Q9UMY4) | -0.022 | -0.225 (active) | -0.22 (active) | 0.019 | 0.046 | 0.035 | 0.102 | 0.06 | -0.081 | -0.066 |
| SRSF11 (UniProt Q05519) | -0.183 | -0.032 | -0.063 | -0.074 | 0.018 | 0.06 | 0.046 | -0.099 | 0.037 | -0.038 |
| TECR (UniProt Q9NZ01) | 0 | -0.071 | -0.087 | -0.048 | 0.042 | 0.064 | 0.07 | 0.025 | -0.07 | -0.056 |
| SLC25A4 (UniProt P12235) | -0.012 | -0.035 | -0.056 | -0.006 | -0.019 | -0.12 | -0.021 | 0.009 | -0.025 | -0.002 |
| ST6GAL1 (UniProt P15907) | -0.101 | 0.089 | -0.079 | -0.004 | -0.106 | -0.045 | 0.025 | 0.024 | 0.017 | -0.064 |
| TCOF1 isoform 4 (UniProt Q13428) | 0.131 | -0.065 | -0.014 | -0.013 | -0.015 | -0.026 | -0.002 | 0.002 | 0.045 | -0.112 |
| SRSF3 (UniProt P84103) | -0.05 | 0.148 | 0.396 | 0.064 | -0.126 | -0.026 | -0.105 | -0.033 | 0.194 | -0.141 |
| TIMM29 (UniProt Q9BSF4) | -0.16 | -0.024 | -0.069 | -0.011 | -0.04 | -0.093 | -0.016 | 0.006 | -0.08 | -0.004 |
| SRXN1 (UniProt Q9BYN0) | -0.013 | -0.364 | -0.024 | -0.021 | -0.053 | -0.24 | -0.039 | -0.059 | -0.111 | 0.09 |
| SUN1 isoform 9 (UniProt O94901) | -0.035 | -0.073 | -0.028 | 0.102 | 0.18 | 0.06 | -0.115 | -0.009 | -0.226 | 0.075 |
| TBC1D23 (UniProt Q9NUY8) | 0.015 | -0.135 | -0.33 (active) | -0.009 | 0.06 | 0.115 | 0.045 | 0.02 | -0.073 | -0.047 |
| STIM1 (UniProt Q13586) | -0.032 | -0.074 | -0.075 | -0.117 | 0.011 | 0.022 | -0.013 | 0.007 | -0.054 | -0.04 |
| TBC1D5 isoform 2 (UniProt Q92609) | -0.006 | -0.103 | -0.233 | -0.058 | 0.029 | 0.086 | 0.111 | 0.031 | -0.076 | -0.094 |
| TMBIM1 (UniProt Q969X1) | 0.079 | -0.229 | -0.008 | -0.259 | 0.062 | -0.034 | -0.208 | 0.067 | -0.149 | 0.021 |
| TAF9 (UniProt Q16594) | -0.352 | -0.026 | 0.037 | 0 | -0.567 (active) | 0.002 | -0.043 | -0.039 | -0.022 | 0.055 |
| TIMM21 (UniProt Q9BVV7) | -0.041 | -0.055 | -0.087 | -0.047 | -0.015 | 0.04 | 0.052 | 0.024 | -0.016 | -0.016 |
| SSR3 isoform 2 (UniProt Q9UNL2) | -0.056 | 0.18 | -0.056 | 0.369 (active) | -0.04 | 0 | 0.068 | 0 | -0.028 | -0.114 |
